{"source": "PubChem BioAssay (NCATS)", "note": "Results filed as inconclusive are left out. Unmarked numbers belong to inactive results. Active and inactive are the calls of the source. Calls follow the shape of the dose curve; as a rule, active = well fitted cell-killing curve with a large enough effect; inconclusive = small, poorly fitted or top-dose-only effect, or effect the other way; inactive = no such curve, though single readings can be large or run the other way. Potency is read from the fitted curve at half-maximal effect."}
{"assay": "Quantitative High-Throughput drug screen in 47 multiple myeloma cell lines against the NCATS MIPE library collection: KMS34_JCRB cell viability assay (AID 1918985); also: nearly all actives have a fitted effect of over 40% in size", "settings": "KMS34 myeloma viability, CellTiter-Glo ATP luminescence, 48 h; series mostly up to 45.8 µM; viability, percent of control: at the top concentration", "procedure,_shortened": "(§1)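 Myeloma cells (500/well) treated with MIPE 4.0 compounds for 48 h at 37 °C, 5% CO2. Viability read as ATP via CellTiter-Glo luminescence after 5 min at RT; DMSO-only wells = 100%, media-only = 0% viability.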", "units": {"viability, percent of control": "%"}}
{"smiles": "CC=C(C)C(=O)O[C@H]1C(C)=C[C@]23C(=O)[C@@H](C=C(CO)[C@@H](O)[C@]12O)[C@H]1[C@@H](C[C@H]3C)C1(C)C", "Potency": "20.9 µM (active)"}
{"smiles": "C=C1C(=O)OC(CCCCCCCC)C1C(=O)O", "note": "(configuration not stated)", "viability, percent of control": 112}
{"smiles": "CC(C)(C)c1cc(C(=O)O)c(NC(=O)Nc2ccc3[nH]ncc3c2)s1", "viability, percent of control": 103}
{"smiles": "CN(C)CCC=C1c2ccccc2COc2ccc(CC(=O)O)cc21", "viability, percent of control": 90.1}
{"smiles": "NC(=O)NN=Cc1ccc([N+](=O)[O-])o1", "viability, percent of control": 92.5}
{"smiles": "CC1(C)CCC2=C(O1)c1ccccc1C(=O)C2=O", "Potency": "13.2 µM (active)"}
{"assay": "Quantitative High-Throughput drug screen in 47 multiple myeloma cell lines against the NCATS MIPE library collection: OCIMY7_PLB cell viability assay (AID 1918987); also: nearly all actives have a fitted effect of over 65% in size", "settings": "OCI-MY7 myeloma viability, CellTiter-Glo ATP, 48 h; viability (% of DMSO): at 45.8 µM (top of the series)", "procedure,_shortened": "as §1", "units": {"viability (% of DMSO)": "%"}}
{"smiles": "O=C(N[C@@H](c1ccccc1)[C@@H]1CCCCN1)c1cccc(C(F)(F)F)c1Cl", "viability (% of DMSO)": 144}
{"smiles": "Clc1ccc(CCC(Cn2ccnc2)Sc2c(Cl)cccc2Cl)cc1", "note": "(configuration not stated)", "Potency": "13.2 µM (active)"}
{"smiles": "N[C@H](CSC(c1ccccc1)(c1ccccc1)c1ccccc1)C(=O)O", "Potency": "7.43 µM (active)"}
{"smiles": "CC[C@H]1OC(=O)[C@H](C)C(=O)[C@H](C)[C@@H](O[C@H]2O[C@H](C)C[C@H](N(C)C)[C@@H]2O)[C@](C)(OC)C[C@@H](C)C(=O)[C@H](C)[C@H]2N(CCCCn3cnc(-c4cccnc4)c3)C(=O)O[C@]12C", "Potency": "14.8 µM (active)"}
{"smiles": "COc1cccc2c1CCCC2CCCN1CCN(C2CCCCC2)CC1", "note": "(configuration not stated)", "Potency": "13.2 µM (active)"}
{"smiles": "CC(=O)O[C@]1(C(C)=O)CC[C@@H]2[C@@H]3C[C@H](C)C4=CC(=O)CC[C@]4(C)[C@H]3CC[C@@]21C", "Potency": "23.5 µM (active)"}
{"smiles": "CC=C(C)C(=O)O[C@H]1C(C)=C[C@]23C(=O)[C@@H](C=C(CO)[C@@H](O)[C@]12O)[C@H]1[C@@H](C[C@H]3C)C1(C)C", "Potency": "14.8 µM (active)"}
{"smiles": "Nc1nc(F)nc2c1ncn2[C@@H]1O[C@H](COP(=O)(O)O)[C@@H](O)[C@H]1O", "Potency": "18.7 µM (active)"}
{"smiles": "CO[C@H]1C[C@@H]2CC[C@@H](C)[C@@](O)(O2)C(=O)C(=O)N2CCCC[C@@H]2C(=O)O[C@H]([C@H](C)C[C@@H]2CC[C@H](OP(C)(C)=O)[C@H](OC)C2)CC(=O)[C@H](C)C=C(C)[C@@H](O)[C@@H](OC)C(=O)[C@H](C)C[C@H](C)C=CC=CC=C1C", "Potency": "14.8 µM (active)"}
{"smiles": "C=C1C(=O)OC(CCCCCCCC)C1C(=O)O", "note": "(configuration not stated)", "Potency": "11.8 µM (active)"}
{"smiles": "O=C1NC(=O)C(=Cc2ccc(-c3ccc(F)cc3)o2)S1", "Potency": "20.9 µM (active)"}
{"smiles": "COc1ncc(-c2ccc3nccc(-c4ccnnc4)c3c2)cc1NS(=O)(=O)c1ccc(F)cc1F", "Potency": "0.166 µM (active)"}
{"smiles": "CCNc1cc(NC2CCC(O)CC2)nc(Nc2ccc3c(ccn3Cc3ccccc3)c2)n1", "note": "(configuration not stated)", "Potency": "16.6 µM (active)"}
{"smiles": "CC[C@@H]1C=C(C)C[C@H](C)C[C@H](OC)[C@H]2O[C@@](O)(C(=O)C(=O)N3CCCC[C@@H]3C(=O)O[C@H](C(C)=C[C@@H]3CC[C@H](Cl)[C@H](OC)C3)[C@H](C)[C@@H](O)CC1=O)[C@H](C)C[C@H]2OC", "Potency": "10.5 µM (active)"}
{"smiles": "CC(C)C(=O)Nc1ncc(-c2cc(C(F)F)nn2-c2c(Cl)cccc2Cl)s1", "Potency": "16.6 µM (active)"}
{"smiles": "CO[C@H]1C[C@@H]2CC[C@@H](C)[C@@](O)(O2)C(=O)C(=O)N2CCCC[C@@H]2C(=O)O[C@H]([C@@H](C)C[C@@H]2CC[C@H](O)[C@H](OC)C2)CC(=O)[C@H](C)C=C(C)[C@@H](O)[C@@H](OC)C(=O)[C@H](C)C[C@H](C)C=CC=CC=C1C", "Potency": "14.8 µM (active)"}
{"smiles": "CC=CCC=CCCC(=O)[C@H]1O[C@@H]1C(N)=O", "Potency": "14.8 µM (active)"}
{"smiles": "Clc1cc(Cl)cc(CNc2ncncc2-c2ccc3c(c2)OCO3)c1", "Potency": "4.69 µM (active)"}
{"smiles": "CC(=O)Oc1cc2c(s1)CCN(C(C(=O)C1CC1)c1ccccc1F)C2", "note": "(configuration not stated)", "Potency": "0.935 µM (active)"}
{"smiles": "CC1(C)CCC2=C(O1)c1ccccc1C(=O)C2=O", "Potency": "3.32 µM (active)"}
{"smiles": "CCCCCNC(=O)N1CCC(CN(Cc2ccc(Cl)cc2)Cc2ccc([N+](=O)[O-])s2)C1", "note": "(configuration not stated)", "Potency": "16.6 µM (active)"}
{"smiles": "CC(C)n1nc(-c2ccc3oc(N)nc3c2)c2c(N)ncnc21", "Potency": "2.64 µM (active)"}
{"assay": "Quantitative High-Throughput drug screen in 47 multiple myeloma cell lines against the NCATS MIPE library collection: OCIMY5_PLB cell viability assay (AID 1918988); also: nearly all actives have a fitted effect of over 65% in size", "settings": "OCI-MY5 myeloma viability, ATP luminescence, 48 h; series mostly up to 45.8 µM; viability, % of control: at the top concentration", "procedure,_shortened": "as §1"}
{"smiles": "O=C(N[C@@H](c1ccccc1)[C@@H]1CCCCN1)c1cccc(C(F)(F)F)c1Cl", "Potency": "18.7 µM (active)"}
{"smiles": "N[C@H](CSC(c1ccccc1)(c1ccccc1)c1ccccc1)C(=O)O", "Potency": "9.35 µM (active)"}
{"smiles": "CC[C@H]1OC(=O)[C@H](C)C(=O)[C@H](C)[C@@H](O[C@H]2O[C@H](C)C[C@H](N(C)C)[C@@H]2O)[C@](C)(OC)C[C@@H](C)C(=O)[C@H](C)[C@H]2N(CCCCn3cnc(-c4cccnc4)c3)C(=O)O[C@]12C", "Potency": "26.4 µM (active)"}
{"smiles": "C=CCc1ccc(O)c(-c2ccc(O)c(CC=C)c2)c1", "Potency": "18.7 µM (active)"}
{"smiles": "COc1cccc2c1CCCC2CCCN1CCN(C2CCCCC2)CC1", "note": "(configuration not stated)", "Potency": "16.6 µM (active)"}
{"smiles": "CC(=O)O[C@]1(C(C)=O)CC[C@@H]2[C@@H]3C[C@H](C)C4=CC(=O)CC[C@]4(C)[C@H]3CC[C@@]21C", "Potency": "16.6 µM (active)"}
{"smiles": "Nc1nc(F)nc2c1ncn2[C@@H]1O[C@H](COP(=O)(O)O)[C@@H](O)[C@H]1O", "Potency": "23.5 µM (active)"}
{"smiles": "CCOC(CN1C(=O)[C@](CC(=O)Nc2ccc(C)cc2)(NC(=O)Nc2ccc(C)cc2)c2ccccc21)OCC", "Potency": "26.4 µM (active)"}
{"smiles": "COc1ncc(-c2ccc3nccc(-c4ccnnc4)c3c2)cc1NS(=O)(=O)c1ccc(F)cc1F", "Potency": "1.48 µM (active)"}
{"smiles": "OC[C@H]1O[C@@H](Oc2cc(O)cc(C=Cc3ccc(O)cc3)c2)[C@H](O)[C@@H](O)[C@H]1O", "Potency": "9.35 µM (active)"}
{"smiles": "CC[C@@H]1C=C(C)C[C@H](C)C[C@H](OC)[C@H]2O[C@@](O)(C(=O)C(=O)N3CCCC[C@@H]3C(=O)O[C@H](C(C)=C[C@@H]3CC[C@H](Cl)[C@H](OC)C3)[C@H](C)[C@@H](O)CC1=O)[C@H](C)C[C@H]2OC", "Potency": "16.6 µM (active)"}
{"smiles": "CC(C)C(=O)Nc1ncc(-c2cc(C(F)F)nn2-c2c(Cl)cccc2Cl)s1", "Potency": "18.7 µM (active)"}
{"smiles": "O=C1Nc2ccc(Cl)cc2C(C#CC2CC2)(C(F)(F)F)O1", "note": "(configuration not stated)", "Potency": "16.6 µM (active)"}
{"smiles": "CC=CCC=CCCC(=O)[C@H]1O[C@@H]1C(N)=O", "Potency": "14.8 µM (active)"}
{"smiles": "Clc1cc(Cl)cc(CNc2ncncc2-c2ccc3c(c2)OCO3)c1", "Potency": "20.9 µM (active)"}
{"smiles": "CC(=O)Oc1cc2c(s1)CCN(C(C(=O)C1CC1)c1ccccc1F)C2", "note": "(configuration not stated)", "Potency": "0.833 µM (active)"}
{"smiles": "CC1(C)CCC2=C(O1)c1ccccc1C(=O)C2=O", "Potency": "18.7 µM (active)"}
{"smiles": "CCCCCNC(=O)N1CCC(CN(Cc2ccc(Cl)cc2)Cc2ccc([N+](=O)[O-])s2)C1", "note": "(configuration not stated)", "Potency": "23.5 µM (active)"}
{"smiles": "CC(C)n1nc(-c2ccc3oc(N)nc3c2)c2c(N)ncnc21", "Potency": "4.69 µM (active)"}
